# Laboratory results from the supplement of paper PMC6555819.
# How the values were obtained:
# Test in all cases: PBM binding z-score (relative to random genomic background probes); higher = stronger binding; sequences stand for … in GC…GCGATTGACAGCGTAGAATGAAGG
# [1] = system: FXR:RXRa (NR concentration 270 nM, RXRa partner concentration 90 nM)
# Summary of the method: (§1)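 Each nuclear receptor dimer, without ligand, was incubated for 1 h on custom Agilent 4×180K protein-binding microarrays. Binding was detected with antibodies against each partner (one per run), and scanned fluorescence was regression-normalized. The binding z-scores are referenced to random human genomic background probes.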
# [2] = system: LXRa:RXRa (NR concentration 270 nM, RXRa partner concentration 90 nM)
# Summary of the method: as §1
# [3] = system: LXRa homodimer (NR concentration 270 nM)
# Summary of the method: as §1
# [4] = system: LXRb:RXRa (NR concentration 270 nM, RXRa partner concentration 90 nM)
# Summary of the method: as §1
# [5] = system: LXRb homodimer (NR concentration 270 nM)
# Summary of the method: as §1
# [6] = system: PPARa:RXRa (NR concentration 270 nM, RXRa partner concentration 90 nM)
# Summary of the method: as §1
# [7] = system: PPARg:RXRa (NR concentration 180 nM, RXRa partner concentration 90 nM)
# Summary of the method: as §1
# [8] = system: PPARg:RXRa 270nM:90nM, anti-RXR (NR concentration 270 nM, RXRa partner concentration 90 nM)
# Summary of the method: as §1
# [9] = system: PPARg:RXRa 30nM:10nM, anti-RXR (NR concentration 30 nM, RXRa partner concentration 10 nM)
# Summary of the method: as §1
# [10] = system: PPARg:RXRa 90nM:30nM, anti-RXR (NR concentration 90 nM, RXRa partner concentration 30 nM)
# Summary of the method: as §1
# [11] = system: PPARg:RXRa DBDmut IVT, anti-RXR (DBD mutation: RXRa K156A/R161A, NR concentration 270 nM, RXRa partner concentration 90 nM)
# Summary of the method: as §1
# [12] = system: PPARg:RXRa IVT, anti-PPARg (NR concentration 270 nM, RXRa partner concentration 90 nM)
# Summary of the method: as §1
# [13] = system: PPARg DBDmut:RXRa IVT, anti-PPARg (DBD mutation: PPARg1 K132A/R137A, NR concentration 270 nM, RXRa partner concentration 90 nM)
# Summary of the method: as §1
# [14] = system: PPARg DBDmut IVT, anti-PPARg (DBD mutation: PPARg1 K132A/R137A, NR concentration 270 nM)
# Summary of the method: as §1
# [15] = system: PPARg homodimer (NR concentration 180 nM)
# Summary of the method: as §1
# [16] = system: PXR:RXRa (NR concentration 270 nM, RXRa partner concentration 90 nM)
# Summary of the method: as §1
# [17] = system: PXR homodimer (NR concentration 270 nM)
# Summary of the method: as §1
# [18] = system: RARa:RXR (NR concentration 270 nM, RXRa partner concentration 90 nM)
# Summary of the method: as §1
# [19] = system: RARa homodimer (NR concentration 270 nM)
# Summary of the method: as §1
# [20] = system: RARb:RXRa (NR concentration 270 nM, RXRa partner concentration 90 nM)
# Summary of the method: as §1
Sequence,PBM binding z-score [1],PBM binding z-score [2],PBM binding z-score [3],PBM binding z-score [4],PBM binding z-score [5],PBM binding z-score [6],PBM binding z-score [7],PBM binding z-score [8],PBM binding z-score [9],PBM binding z-score [10],PBM binding z-score [11],PBM binding z-score [12],PBM binding z-score [13],PBM binding z-score [14],PBM binding z-score [15],PBM binding z-score [16],PBM binding z-score [17],PBM binding z-score [18],PBM binding z-score [19],PBM binding z-score [20]
AGAATGAGGTTATTAAGATCAGGGGATTGCGGTC,1.52,1.31,0.0189,1.18,-0.0318,2.51,1.47,1.87,0.612,1.08,2.94,2.52,0.849,0.535,0.326,1.14,0.713,1.15,0.826,1.34
TCATATGGGTAATACAGGTGAAAGTCGGCATCTA,0.355,1.4,0.0107,0.779,-0.138,1.82,1.1,2.13,2.8,2.4,3.38,2.88,1.3,0.765,0.704,0.281,-0.317,0.653,0.182,0.214
TCGAGTAGGTTAGTCGGGCCATTCAGCCAACATA,-0.164,-0.373,-0.481,-0.437,-1.41,0.324,-0.134,0.911,0.94,0.798,1.97,1.9,-0.829,-1.18,-0.154,-0.339,-0.506,-0.314,-1,0.287
GCGACTGGAGCAAAGCAGGTTACCATAAGGTTGG,-0.343,-0.594,-0.842,-0.498,-1.26,0.27,0.477,-0.112,-0.43,-0.311,1.03,0.463,-1.39,-1.59,0.00968,-0.101,-0.667,0.372,-0.65,-0.192
CCTAGCAGGCCCGGGTCACTCAAGCATTTCGCTT,1.18,1.11,-0.362,1.25,-0.958,2.17,-0.225,0.755,-0.825,0.0676,-0.956,-0.289,-1.26,-1.82,0.788,1.78,-0.484,2.49,-0.473,1.63
TCTTGTAGATAAGCAGGTTAAGAAAGCTGGCCAA,0.562,0.358,-0.156,-0.00905,-0.669,0.533,-0.481,1.19,2.41,1.65,1.32,0.184,0.000724,-0.186,0.0505,0.206,-0.278,0.402,0.154,0.0488
